What all share (settings): Compound Concentration (nM):1000
For assay [1], the system named is KIT-autoinhibited.
For assay [2], the system named is KIT.
Assay [3] relates to LATS1.
Assay [4] concerns LATS2.
For assay [5], the system named is LCK.
In assay [6] the test system is LIMK1.
The test system of assay [7] is LIMK2.
For assay [8], the system named is T1, LKB1.
T1 construct: gene STK11

The test system of assay [9] is T2, LOK.
T2 construct: gene STK10

Assay [10] deals with LRRK2(G2019S).
The subject of assay [11] is LRRK2.
Assay [12] deals with LTK.
For assay [13], the system named is LYN.
Assay [14] relates to T3, LZK.
T3 construct: gene MAP3K13

For assay [15], the system named is MAK.
Assay [16] concerns MAP3K15.
The test system of assay [17] is MAP3K1.
The subject of assay [18] is MAP3K2.
Assay [19] relates to MAP3K3.
In assay [20] the test system is MAP3K4.
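Further: KINOMEscan scanMAX binding as percent activity remaining versus control; lower means stronger binding.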

On to `COc1cccc(-n2ncc3c(N/N=C/c4ccncc4)ncnc32)c1` [GW784752X], for which the “Percent Control” value in [1] is 100%; in assay [2], 91%; in assay [3] it was 100%; in [4], 100%; in assay [5], 35%; in [6], 99%. Besides, the “Percent Control” value is 100% in assay [7]; 100% in assay [8]; 100% in assay [9]; 96% in assay [10]; 91% in assay [11]; 100% in [12]. Moreover, the “Percent Control” value in assay [13] was 58%; in assay [14], 100%; in assay [15] it was 100%; in [16], 97%; in assay [17] it was 70%; in assay [18] it was 100%. The results for the “Percent Control” value in assay [19] and in assay [20] were 84% and 89%, respectively.
Turning to `NS(=O)(=O)c1ccc(Nc2ncc(-c3ccccc3)o2)cc1` [GW572399X], the “Percent Control” value in assay [1] is 31%; in [2], 30%; in assay [3], 100%; in [4], 100%; in [5], 100%; in assay [6], 100%. Moreover, the “Percent Control” value was 100% in assay [7]; 87% in assay [8]; 100% in [9]; 78% in assay [10]; 76% in assay [11]; 100% in assay [12]. Besides, the “Percent Control” value is 100% in assay [13]; 100% in [14]; 100% in [15]; 99% in assay [16]; 59% in [17]; 87% in [18]. Moreover, the “Percent Control” value in assay [19] and in [20] was 100% each time.
Turning to `COc1ccc2cc(-c3c(-c4ccncc4)nc(-c4ccc(S(C)(=O)=O)cc4C)n3C)ccc2c1` [SB-633825], the “Percent Control” value in assay [1] is 91%; in assay [2], 74%; in assay [3], 67%; in [4], 70%; in assay [5], 54%; in [6], 74%. In addition, the “Percent Control” value in [7] is 29%; in [8] it was 100%; in assay [9] it was 1.3%; in assay [10], 90%; in [11] it was 96%; in assay [12], 23%. For the same molecule, the “Percent Control” value was 66% in assay [13]; 65% in [14]; 86% in assay [15]; 83% in assay [16]; 60% in [17]; 60% in assay [18]. Besides, the “Percent Control” value in assay [19] came out at 79%; in [20] it was 90%.
For `Cl.O=C(O[C@H]1CN[C@H](C#Cc2cc3ncnc(Nc4ccc5c(cnn5Cc5ccccc5)c4)c3s2)C1)N1CCOCC1` [GSK200398A], the “Percent Control” value is 96% in assay [1]; 100% in assay [2]; 100% in [3]; 100% in assay [4]; 81% in assay [5]; 100% in assay [6]. The “Percent Control” value in [7] is 100%; in assay [8], 100%; in [9], 63%; in assay [10] it was 84%; in [11], 97%; in assay [12], 85%. In addition, the “Percent Control” value in [13] was 76%; in assay [14] it was 100%; in assay [15], 100%; in [16] it was 95%; in [17] it was 56%; in assay [18], 97%. Besides, the “Percent Control” value was 89% in assay [19] and 82% in [20].
Consider `COc1cc(C)c(N(C)C(=O)CN(C)C)cc1Nc1nc(Nc2cccc(F)c2C(N)=O)c2cc[nH]c2n1` [GSK2219385], for which the “Percent Control” value in assay [1] was 100%; in assay [2], 100%; in assay [3], 100%; in [4] it was 80%; in [5], 100%; in assay [6] it was 100%. The “Percent Control” value was 96% in assay [7]; 83% in assay [8]; 100% in [9]; 8.8% in assay [10]; 11% in [11]; 74% in assay [12]. Also, the “Percent Control” value in assay [13] was 100%; in [14] it was 80%; in [15] it was 100%; in assay [16], 98%; in assay [17] it was 83%; in assay [18], 93%. The “Percent Control” value in assay [19] worked out at 67%; in [20], 90%.

These data come from paper PMC7826789 (International Journal of Molecular Sciences, 2021).
